D2 PAM-1: positive allosteric modulators of human D2 dopamine receptor; P14416; HEK293 T-REx D2, calcium flux, EC20 dopamine potentiation; potentiation, % at 10 µM; 340,000 tested, 0.34% active; AID 485347;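 active = potentiation over 3 SD above the plate norm, cut at about 30% in these data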; also: 0% is about no effect
Target sequence (P14416 whole entry, looked up): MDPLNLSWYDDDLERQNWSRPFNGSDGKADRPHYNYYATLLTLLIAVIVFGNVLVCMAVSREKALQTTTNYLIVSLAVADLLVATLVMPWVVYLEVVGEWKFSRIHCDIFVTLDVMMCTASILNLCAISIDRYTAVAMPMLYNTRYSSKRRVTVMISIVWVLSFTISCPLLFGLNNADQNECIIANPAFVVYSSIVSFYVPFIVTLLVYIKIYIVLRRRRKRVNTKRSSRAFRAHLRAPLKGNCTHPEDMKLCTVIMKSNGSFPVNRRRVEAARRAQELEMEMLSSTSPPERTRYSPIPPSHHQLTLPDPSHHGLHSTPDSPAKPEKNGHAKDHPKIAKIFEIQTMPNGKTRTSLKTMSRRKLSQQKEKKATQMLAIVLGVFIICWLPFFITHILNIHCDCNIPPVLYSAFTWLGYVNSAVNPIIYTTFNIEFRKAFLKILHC
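Primary screen. Calcium kinetics in induced HEK293 T-REx D2 cells: compound pre-addition 180 s, EC20 dopamine, 180 s more.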
D2 PAM-2: human D2 receptor positive allosteric modulation; AID 624464; P14416; potentiation, % (test concentration not listed); 360,000 tested, 0.23% active; DiscoveRx D2 beta-arrestin cells, luminescence, 90 min; 100% = 57 uM dopamine signal; in the data active = potentiation above about 50%
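PathHunter D2 cells, attached overnight at 37 deg C, received compound in DMSO plus dopamine at EC20 (50 nM final) for 90 min at 37 deg C. Beta-arrestin recruitment was read as luminescence after 1 h with detection reagent at ambient temperature.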
D2 ag-1: human D2 receptor agonism in beta-arrestin assay; P14416; DiscoveRx PathHunter D2 beta-arrestin, luminescence, 90 min; 100% = 57 uM dopamine signal; activation, % (test concentration not listed); 360,000 tested, 0.084% active; in the data active = activation above about 40%
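Agonist mode: compounds alone added to overnight-plated D2 PathHunter cells for 90 min at 37 C, with 57 uM final dopamine (EC100) defining full response. Beta-arrestin recruitment detected by chemiluminescent reagent, read after 1 h at ambient temperature.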
D2 antag: D2 dopamine receptor (human) antagonism; P14416; HEK293 TREx D2 cells, calcium flux, dopamine EC80; inhibition, % at 10 µM; 340,000 tested, 2% active; AID 485344; in the data active = inhibition above about 30%; inactive = below that, where a call was filed; also: 0% is about no effect
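Tetracycline-induced HEK293 TREx cells expressing D2 receptor forced-coupled to calcium signalling, loaded with no-wash calcium dye. Compounds added and calcium flux read 180 s, then dopamine added at EC80 and read a further 180 s.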
D2 ag-2: agonists of human D2 dopamine receptor; P14416; 340,000 tested, 0.53% active; AID 485358; activation, % at 2 µM; HEK293 T-REx D2 cells, calcium flux agonist mode;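 active = activation over 3 SD above normal in the single-dose calcium agonist read, cut at about 30% in these data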; also: 0% is about no effect
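Calcium-flux readout, 1 cycle/sec over 180 s following compound pin transfer, in inducible HEK293 Trex D2 cells (force-coupled); dopamine controls included. Positive calcium responses during this window marked compounds as potential agonists.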
* = called active by the depositor; ! = not confirmed by another sample. A selection: hits, their analogues and other compounds. The true share with any hit is near 2.4%.

How did O=C(N1CCOCC1)n1cnc2ccccc21 do in these assays?
D2 PAM-1: 51*; D2 PAM-2: 2; D2 ag-1: -3; D2 antag: -6; D2 ag-2: -2

How did CCOc1cc(/C=C2\CCCc3c2nc2ccccc2c3C(=O)O)ccc1OC do in these assays?
D2 PAM-1: -27; D2 PAM-2: 6; D2 ag-1: -2; D2 antag: 38*; D2 ag-2: 87*

How did Cc1cccc(N2CCN(CCCNC(=O)C3CCCN(c4ncnc5c4nc4n5CCCCC4)C3)CC2C)c1 (configuration not stated) do in these assays?
D2 PAM-1: 0; D2 PAM-2: -13; D2 ag-1: -1; D2 antag: 56*; D2 ag-2: -1

Results for O=C(CN1CCN(CCC(=O)Nc2ccccc2F)CC1)Nc1ccc(Cl)cc1 ?
D2 PAM-1: 8; D2 PAM-2: 2; D2 ag-1: 5; D2 antag: 129*; D2 ag-2: -1

Results for COc1ccccc1N1CCN(CC(=O)Nc2cccc(F)c2)CC1 ?
D2 PAM-1: -21; D2 PAM-2: -15; D2 ag-1: -3; D2 antag: 31*; D2 ag-2: 0

Results for COC(=O)c1ccccc1NC(=O)CN1CCN(C23CC4CC(CC(C4)C2)C3)CC1 ?
D2 PAM-1: -24; D2 PAM-2: -19; D2 ag-1: -3; D2 antag: 72*; D2 ag-2: 1

How did Cc1cc2oc(C(=O)Nc3ccc(S(=O)(=O)Nc4onc(C)c4C)cc3)cc(=O)c2cc1Cl do in these assays?
D2 PAM-1: 3; D2 PAM-2: -12; D2 ag-1: -4; D2 antag: 20; D2 ag-2: 0

How did COc1ccc(C2NC(=S)NC3=C2CCCC3=C2SCCS2)cc1 (configuration not stated) do in these assays?
D2 PAM-1: -1; D2 PAM-2: -6; D2 ag-1: -7; D2 antag: -6; D2 ag-2: 1

How did Cc1ccc(CNC(=O)C2CCC(=O)N2Cc2ccc(F)cc2)cc1 (configuration not stated) do in these assays?
D2 PAM-1: 3; D2 PAM-2: -5; D2 ag-1: -1; D2 antag: -7; D2 ag-2: 0

What do the screens show for `Clc1ccc(CN2C3=NCCCN3c3ccccc32)cc1Cl`?
D2 PAM-1: 3; D2 PAM-2: -10; D2 ag-1: 1; D2 antag: 76*; D2 ag-2: 1

What do the screens show for `c1cncc(-c2noc(C34CC5CC(CC(C5)C3)C4)n2)c1`?
D2 PAM-1: 0; D2 PAM-2: -2; D2 ag-1: -4; D2 antag: 16; D2 ag-2: 0

What do the screens show for `COC(=O)C1=C(CSc2nc3ccccc3o2)NC(=O)NC1c1cc(C)ccc1C` (configuration not stated)?
D2 PAM-1: 1; D2 PAM-2: 26; D2 ag-1: 2; D2 antag: -5; D2 ag-2: -1

How did O=C(Nc1ccc2c(c1)OCCO2)c1cccc2nc3ccccc3nc12 do in these assays?
D2 PAM-1: 34*; D2 PAM-2: -2; D2 ag-1: -3; D2 antag: -28; D2 ag-2: 0

Results for O=C(N/N=C/c1cccnc1)c1cccc(Cl)c1 ?
D2 PAM-1: -3; D2 PAM-2: -9; D2 ag-1: 1; D2 antag: 35*; D2 ag-2: 2

What do the screens show for `CCOC(=O)c1c(-c2ccc(OC)cc2)oc2ccc(OCc3ccc(Br)cc3)cc12`?
D2 PAM-1: 16; D2 ag-2: 4

What do the screens show for `CC1(C)CC(=O)C2=C(C1)N1C(=C(C#N)C2c2ccccc2Cl)N=C(N)c2ccccc21` (configuration not stated)?
D2 PAM-1: -11; D2 PAM-2: -3; D2 ag-1: 7; D2 antag: 36*; D2 ag-2: 0

What do the screens show for `CCn1c(=O)c([N+](=O)[O-])c(NCCN(C)C)c2ccccc21`?
D2 PAM-1: -21; D2 PAM-2: -15; D2 ag-1: 5; D2 antag: 59*; D2 ag-2: 0

Results for COc1cccc(CN2CCN(Cc3ccc(O)c(OC)c3)CC2CCO)c1 (configuration not stated) ?
D2 PAM-1: -8; D2 PAM-2: -18; D2 ag-1: -5; D2 antag: 36*; D2 ag-2: 1

How did COc1cccc(C(=O)NC2CC3CCCC(C2)N3Cc2ccc(C)cc2)c1 (configuration not stated) do in these assays?
D2 PAM-1: -18; D2 PAM-2: -82; D2 ag-1: -2; D2 antag: 77*; D2 ag-2: -1

Results for CCOc1ccccc1N1CCN(Cc2cn[nH]c2-c2ccc(F)cc2)CC1 ?
D2 PAM-1: -22; D2 PAM-2: -4; D2 ag-1: -2; D2 antag: 81*; D2 ag-2: 22

What do the screens show for `COc1ccc(CCNC(=O)CSc2nnnn2-c2ccc(OC)c(OC)c2)cc1OC`?
D2 PAM-2: -4; D2 ag-1: 0; D2 antag: 7; D2 ag-2: 0

What do the screens show for `O=[N+]([O-])c1ccc(/C=N/n2cnc3ccccc32)s1`?
D2 PAM-1: 8; D2 PAM-2: 64*; D2 ag-1: inconclusive; D2 antag: -12; D2 ag-2: 1

What do the screens show for `COc1cc(NC(=O)COc2cccc(OC)c2)cc(OC)c1`?
D2 PAM-1: -3; D2 PAM-2: -1; D2 ag-1: 0; D2 antag: -14; D2 ag-2: -2

How did O=C1CCSC2(C(=O)N(Cc3ccc(F)cc3)c3ccccc32)N1c1ccccc1 (configuration not stated) do in these assays?
D2 PAM-1: -2

How did CC(Nc1oc(-c2ccco2)nc1C#N)c1ccccc1 (configuration not stated) do in these assays?
D2 PAM-1: -1; D2 PAM-2: -22; D2 ag-1: -1; D2 antag: -7; D2 ag-2: -2

Results for CC(=O)CCn1c(=O)n(CCC(C)=O)c(=O)n(CCC(C)=O)c1=O ?
D2 PAM-1: 36*; D2 PAM-2: -5; D2 ag-1: 0; D2 antag: 24; D2 ag-2: -1

How did O=C(Nc1ccccc1)c1cc(-n2cnnc2)ccc1Cl do in these assays?
D2 PAM-2: -5; D2 ag-1: 0

How did COC(=O)C1Cc2c([nH]c3ccccc23)C2(CCN(Cc3ccccc3)CC2)N1 (configuration not stated) do in these assays?
D2 PAM-1: -32; D2 PAM-2: -12; D2 ag-1: -5; D2 antag: 75*; D2 ag-2: 4

What do the screens show for `CCOC(=O)N1CCC(N2CCCC(C(=O)c3cccc(OC(C)C)c3)C2)CC1` (configuration not stated)?
D2 PAM-1: 12; D2 PAM-2: -5; D2 ag-1: -1; D2 antag: 18; D2 ag-2: -2

Results for Cc1nn(C)c(C)c1S(=O)(=O)N1CCC(C(=O)NC2CCCCCC2)CC1 ?
D2 PAM-1: 1; D2 PAM-2: -6; D2 ag-1: 0; D2 antag: 33*; D2 ag-2: 1

How did O=S(=O)(c1cccs1)N1CCN(C/C=C/c2ccccc2)CC1 do in these assays?
D2 PAM-1: -2; D2 PAM-2: -20; D2 ag-1: -2; D2 antag: -5; D2 ag-2: 1

Screening data from PubChem BioAssay.
